HP1b chromo inh: blocks HP1-beta chromodomain binding to methylated histone tails; P83916; AlphaScreen HP1-beta / biotin-H3K9me3 peptide binding; Potency, µM (highest dose often 114 µM), usual class: inhibitors; actives 0.56% (n = 390,000); AID 540317; further: nearly all actives have a fitted effect of over 70% in size
Target sequence (P83916 whole entry, looked up): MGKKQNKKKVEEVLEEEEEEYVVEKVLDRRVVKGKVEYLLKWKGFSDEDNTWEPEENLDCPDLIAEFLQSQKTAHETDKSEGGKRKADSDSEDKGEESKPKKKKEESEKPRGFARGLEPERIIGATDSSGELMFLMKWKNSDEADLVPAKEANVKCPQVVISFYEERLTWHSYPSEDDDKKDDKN
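HP1-beta protein (50 nM final) preincubated 30 min at room temperature with biotinylated H3(1-18)K9me3 peptide (50 nM) in PBS pH 7.4, 0.01% Tween-20, then compound added for 30 min. AlphaScreen streptavidin donor/nickel chelate acceptor beads (10 ug/mL final), 30 min dark, luminescence read.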
G9a block: inhibitors of human histone lysine methyltransferase G9a; Q96KQ7; G9a H3K9 monomethylation, AlphaScreen, 2 h; Potency, µM (highest dose often 102 µM), usual class: inhibitors; actives 8.8% (n = 350,000); AID 504332; further: nearly all actives have a fitted effect of over 75% in size
Target sequence (Q96KQ7 913-1193 limits assumed): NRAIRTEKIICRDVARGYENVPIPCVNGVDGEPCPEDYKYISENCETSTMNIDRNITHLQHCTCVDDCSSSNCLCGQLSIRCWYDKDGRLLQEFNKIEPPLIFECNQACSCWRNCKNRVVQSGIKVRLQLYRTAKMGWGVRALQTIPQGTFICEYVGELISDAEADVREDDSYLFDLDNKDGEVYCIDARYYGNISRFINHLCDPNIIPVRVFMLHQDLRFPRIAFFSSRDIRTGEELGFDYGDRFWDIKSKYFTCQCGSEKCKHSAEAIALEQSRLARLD
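G9a (20 nM) preincubated 15 min RT with compounds, then 500 nM biotinylated H3K9 peptide and 20 uM SAM added; 2 h RT reaction. Monomethyl-H3K9 product detected by AlphaScreen with anti-H3K9me1 antibody, streptavidin donor and anti-rabbit IgG acceptor beads.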
PLK1 PBD inh: inhibitors of human PLK1 polo-box domain binding; P53350; Plk1 PBD binding of FITC phosphopeptide, fluorescence polarization; Potency, µM, usual class: inhibitors; actives 2.8% (n = 360,000); AID 720504; further: series mostly up to about 57 µM; nearly all actives have a fitted effect of over 65% in size
BAZ2B block: BAZ2B (human) inhibition; Q9UIF8; AlphaScreen BAZ2B-H3K14Ac peptide displacement; Potency, µM (series often up to 114 µM), actives largely listed as inhibitors; actives 4.4% (n = 360,000); further: nearly all actives have a fitted effect of over 60% in size
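Protein-peptide AlphaScreen: BAZ2B 50 nM, b-H3K14Ac 50 nM, 1x PBS pH 7.4 + 0.01% Tween-20. Preincubation 30 min RT; cpd 30 min RT (top 110 uM); beads 20 min RT, light-protected.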
Sfp PPTase inh: inhibitors of Bacillus subtilis Sfp phosphopantetheinyl transferase. Biochemical Sfp PPTase activity, qHTS. Potency, µM, most hits filed as inhibitors. actives 3.5% (n = 310,000);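 further: the enzyme is Sfp with the accession as filed and its product quenches rhodamine fluorescence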
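Buffer: 50 mM Hepes-Na pH 7.6, 10 mM MgCl2, 0.01% Nonidet P-40, 0.01% BSA. Enzyme 15 nM, pre-exposed to compound 15 min; substrates then added and fluorescence change tracked over 30 min.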
JMJD2A Tudor inh: inhibitors of human JMJD2A Tudor domain; AlphaScreen JMJD2A-Tudor / H3K4me3 peptide binding; AID 504339; O75164; actives 4.4% (n = 390,000); Potency, µM (highest dose often 114 µM), usual class: inhibitors; further: nearly all actives have a fitted effect of over 50% in size
Hits are given with their value; – = inactive; ? = inconclusive; · = no result shown; [ ] = remark or other dose. Hits are enriched below; roughly 12% of the tested compounds scored in any of these assays. The call rests on the fitted dose curve; in most records, active means well fitted curve in the direction sought with a large enough effect; inconclusive means small, poorly fitted or top-dose-only effect, or another doubt; inactive means no such curve, though single readings can be large; an effect the other way counts as inactive or inconclusive.

SMILES	HP1b chromo inh	G9a block	PLK1 PBD inh	BAZ2B block	Sfp PPTase inh	JMJD2A Tudor inh
COc1ccc(-c2oc3ncn4nc(-c5ccccc5OC)nc4c3c2-c2ccc(OC)cc2)cc1	–	–	·	–	·	–
CSc1ccc(CNC(=O)Cn2nc(N3CCN(c4ccccc4)CC3)ccc2=O)cc1	–	–	·	–	·	–
CCOC(=O)c1ccc(Cl)c(NC(=O)c2ccc(-c3ccccc3)cc2)c1	–	–[12.7 µM]	–	–	–	–
COC(=O)c1cc(NC(=O)c2ccccc2)c(=O)oc1/C=C/Nc1ccc(Oc2ccccc2)cc1	–	–	–	–	–	–
Fc1ccc(-n2c(-c3ccc4c(c3)OCO4)n[nH]c2=S)cc1Cl	–	1.4µM	–	–	–	–
C=CCOc1cccc(C2/C(=C(\O)c3ccc4c(c3)OCCO4)C(=O)C(=O)N2CCN2CCOCC2)c1 (centres undefined)	–	39.8µM	–	?	–	–
CN(Cc1ccccc1)C(=O)CN1CCN(C(c2ccccc2)c2ccccc2)CC1	–	–	–	–	–	–
Cc1c(C(=O)Nc2ccc(C(F)(F)F)cc2)sc2ncn(CC(=O)N3CCN(c4ccccn4)CC3)c(=O)c12	–	–[0.501 µM]	–	–	–	–
Cn1nc([N+](=O)[O-])nc1S(C)(=O)=O	–	56µM	–	?	–	–
CCOc1ccccc1NC(=O)C(Sc1ccccc1)c1ccccc1 (centres undefined)	–	–	21µM	–	–	–[11.4 µM]
COc1ccc(NC(=O)[C@@H]2[C@@H]3C(=O)N(C4CCCCC4)C(=O)[C@@H]3C3c4ccccc4C=CN32)cc1 (some centres undefined)	–	?	–	·	–	–
CN(C)CCNC(=O)c1cccc2nc3cccc(F)c3nc12	–	·	–	·	·	–
Cc1sc(NC(=S)Nc2ccc(F)cc2)c(C(N)=O)c1C	–	28.2µM	?	–	20µM	–[11.4 µM]
Cc1ccc(SCCSc2nc(C)cc(=O)[nH]2)cc1	–	–	–	–	–	–
O=C(O)c1ccc(Cn2nnc3sc4c(c3c2=O)CCCC4)cc1	–	50.1µM	–	79.4µM	–	–
CCN(CC)S(=O)(=O)c1ccc(NN)nc1	–	–	23.8µM	·	12.6µM	20µM
C=C(C)CC(C)(C)C	·	·	·	·	–	·
COc1ccc(S(=O)(=O)N2CCCCC2)cc1NC(=O)c1ccc([N+](=O)[O-])o1	–	–	–	–	–	–
Cc1nc2ccn(Cc3ccco3)c(=O)c2cc1C(=O)N1CCN(c2ccc(F)cc2)CC1	–	–	·	–	·	–
CSC1=N/C(=C\c2ccccc2F)C(=O)S1	–	44.7µM	–	–	56.2µM	–
COC(=O)/C=C1\SC(=NC(=O)c2cccc([N+](=O)[O-])c2)NC1=O	–	35µM	–	–	?	–
COc1ccccc1C(=O)NNc1ncc(C)s1	–	40µM	?	–	40µM	–
Cc1cc(C)cc(NC(=S)NN)c1	–	10µM	–	–	–	–
CCC(=O)N1CCc2cc(S(=O)(=O)NCCC(=O)Nc3ccc(CC)cc3)ccc21	–	–	·	·	·	–
Cc1ccc(Cn2nc(C)c(NC(=O)CSc3nc4c(c(C(F)(F)F)n3)CCc3ccccc3-4)c2C)cc1	–	–	–	–	–	–
SMILES	HP1b chromo inh	G9a block	PLK1 PBD inh	BAZ2B block	Sfp PPTase inh	JMJD2A Tudor inh
Cn1c(Cn2c(=O)sc3ccccc32)nnc1SCC(=O)NC1CCCC1	–	–	23.8µM	–	–	–
COc1cc(Cl)c(NC(=O)CN(C)S(=O)(=O)c2ccc3[nH]c4c(c3c2)CCCC4)c(OC)c1	–	?	·	–	·	?
CCCCn1c(NS(=O)(=O)c2ccc(C)cc2)c(S(=O)(=O)c2ccccc2)c2nc3ccccc3nc21	–	?	9.47µM	–	–	–
O=C1/C(=C\c2ccco2)SC(=S)N1c1ccccc1	?	50.1µM	–	?	?	–
COC(=O)C(C(=O)OC)[C@@H]1c2ccccc2[C@H]2C(=C[C@@H](C)[C@H]3C(=O)N(c4ccccc4)C(=O)[C@H]32)N1C(=O)OC	·	·	·	·	–	·
O=[N+]([O-])c1ccc(N/N=C/c2ccc[nH]2)cc1	?	11µM	–	45µM	?	56µM
O=c1c2cn(Cc3ccc(F)cc3)c3ccccc3c-2nn1Cc1ccc(F)cc1	–	31.6µM	–	–	–	–
CCS(=O)(=O)n1nc(-c2ccccc2)nc1NCc1ccco1	–	25µM	–	–	–	–
CCOC(=O)c1c(NC(=O)c2cc(CC(C)C)on2)sc(C(C)=O)c1C	–	7.9µM	?	–	–	–
